# Test results taken from the supplement of paper PMC6992640.
# Where a name gives a salt, the structure may show the parent alone. ± gives the standard deviation of the averaged measurements.
# Columns and labels:
# Assay in all cases: cell viability (% of vehicle); higher = less cytotoxic
# [1] = tested on: HCI01 (cells of a triple-negative basal-like breast cancer xenograft); settings: 1 µM; 72 h
# [2] = tested on: UCD52 (cells of a triple-negative basal-like breast cancer xenograft); settings: 1 µM; 72 h
# [3] = tested on: WHIM2 (cells of a triple-negative basal-like breast cancer xenograft); settings: 1 µM; 72 h
# [4] = tested on: WHIM30 (cells of a triple-negative basal-like breast cancer xenograft); settings: 1 µM; 72 h
# [5] = tested on: HCI01; settings: 10 µM; 72 h
# [6] = tested on: HCI03 (cells of an ER-positive luminal breast cancer xenograft); settings: 10 µM; 72 h
# [7] = tested on: HCI09 (cells of a triple-negative luminal androgen receptor type breast cancer xenograft); settings: 10 µM; 72 h
# [8] = tested on: HCI11 (cells of an ER-positive luminal breast cancer xenograft); settings: 10 µM; 72 h
# [9] = tested on: HCI13 (cells of an ER-positive luminal breast cancer xenograft); settings: 10 µM; 72 h
# [10] = tested on: HCI16 (cells of a triple-negative basal-like breast cancer xenograft); settings: 10 µM; 72 h
# [11] = tested on: UCD52; settings: 10 µM; 72 h
# [12] = tested on: WHIM2; settings: 10 µM; 72 h
# [13] = tested on: WHIM30; settings: 10 µM; 72 h
Compound,cell viability [1],cell viability [2],cell viability [3],cell viability [4],cell viability [5],cell viability [6],cell viability [7],cell viability [8],cell viability [9],cell viability [10],cell viability [11],cell viability [12],cell viability [13]
CC(C)(C)c1ccc(C(=O)CCCN2CCC(OC(c3ccccc3)c3ccccc3)CC2)cc1 [Ebastine],94.4,87.5,107,83.4,83.8 ± 57,70.2,53.2 ± 39,81.2,31.9 ± 3.6,77.5,52.1 ± 4.6,52.3 ± 7.3,78.2 ± 9.7
COc1ccccc1OCCNCC(O)COc1cccc2[nH]c3ccccc3c12 (stereo unspecified) [Carvedilol],92.5,99.9,91.3,111,97.88 ± 0.3,69.9,75.9 ± 8.1,88.7,123.82 ± 0.064,127,44 ± 1.3,46.1 ± 3.3,102.1 ± 0.59
COc1cc(C(=O)O)ccc1NC(=O)C1NC(CC(C)(C)C)C(C#N)(c2ccc(Cl)cc2F)C1c1cccc(Cl)c1F (stereo unspecified),95.1,89.1,99.1,91.3,63.9 ± 30,143,37.1 ± 9.3,118,60.9 ± 7.6,97.1,101 ± 6.1,44.9 ± 8.6,102 ± 14
CCN1CCN(Cc2ccc(Nc3ncc(F)c(-c4cc(F)c5nc(C)n(C(C)C)c5c4)n3)nc2)CC1.CS(=O)(=O)O,83.9,46.7,130,52.6,87.8 ± 54,136,83 ± 14,135,71.6 ± 8.8,116,26.16 ± 0.13,30.4 ± 14,80.6 ± 5.5
CCOc1cc2ncc(C#N)c(Nc3ccc(OCc4ccccn4)c(Cl)c3)c2cc1NC(=O)C=CCN(C)C [Neratinib (HKI-272)],78.4,43.9,36.4,68.9,30.1 ± 7.1,38.1,27.8 ± 11,21.3,37.6 ± 1.3,38.7,23.2 ± 2.3,49.8 ± 12,96.1 ± 1.7
COc1cc2nccc(Oc3ccc(NC(=O)NC4CC4)c(Cl)c3)c2cc1C(N)=O [Lenvatinib (E7080)],89.1,56.2,83,94.1,94.2 ± 28,70.5,79.8 ± 7.3,48.6,44.8 ± 3.3,61.4,57.8 ± 6.3,64 ± 21,48.1 ± 2
COc1nc2ccc(Br)cc2cc1[C@@H](c1ccccc1)[C@@](O)(CCN(C)C)c1cccc2ccccc12 [Bedaquiline fumarate],90.7,108,97.8,99.8,79.1 ± 18,75.7,64.5 ± 22,80.3,116.1 ± 1.1,87,42.6 ± 0.72,48.7 ± 2.1,70 ± 2.9
